Results from PubChem BioAssay AID624331 (National Center for Advancing Translational Sciences (NCATS), 2012).
Inconclusive results are not listed. Unmarked numbers belong to inactive results. Activity calls are given as the source filed them. Calls come from the whole dose curve; as a rule, active = well fitted activation curve with a large enough effect; inconclusive = small, poorly fitted or top-dose-only effect; inactive = no such curve, though single readings can be large or run the other way.

Experiment: qHTS assay for re-activators of p53 using a Luc reporter: Hit Validation with no p53 Expressed; for activity change, positive = activation: 0% is about no effect
Details: p53-null cells, luciferase reporter counter-screen; series mostly up to 46.1 µM; activity change, positive = activation: at the top concentration
Outline: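 Counter-screen of primary hits in a cell line not transfected with p53, in Opti-MEM with 10% FBS; compounds at several concentrations (10 mM stock, 1:5; top 46.1 µM in well), 24 h at 37 deg C, 5% CO2. Luminescence read after 10 min with Amplite reagent.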
Potency is the fitted concentration of half-maximal effect.

In order of falling “activity change, positive = activation” value:
1. O=C(/C=C/c1ccc([N+](=O)[O-])s1)N1CCCCC1  156%
2. CN(C)c1ccc(NC(=O)CCCc2ccccc2)cc1  91.2%
3. Clc1ccc(OCc2nc(-c3ccccn3)no2)c(Br)c1  76.4%
4. COc1ccccc1C(=O)CSc1nccn1C  68.7%
5. COc1ccc(C(c2nnnn2CCc2ccccc2)N2CCN(C3CCCC3)CC2)cc1 (stereo not given)  66%
6. COc1cc(N=c2c([N+](=O)[O-])nn(-c3ccc4c(c3)OCCO4)n2O)cc(OC)c1  65.3%
7. COc1ccc(N(C(=O)Nc2ccc(Cl)cc2)C2=NCCC2)cc1  38.3%
8. CC(C)C(=O)OCC(=O)Nc1ccc(N=Nc2ccccc2)cc1  34.9%
9. CSC1=NCCN1C(=O)c1ccc(Br)o1  28.7%
10. CC(C)(C)Nc1ncnc2c1cnn2-c1ccccc1  24.1%
11. CC(=O)Nc1ccc2oc(-c3ccccc3Br)nc2c1  24%
12. O=C(NC(=S)Nc1cccc(O)c1)C1CCCCC1  20.3%
13. Cc1c(/C(O)=C2/C(=O)C(=O)N(CCN3CCOCC3)C2c2cccs2)cnn1-c1ccccc1 (stereo not given)  16.8%
14. Cc1ccc(OC(=O)c2cccc(S(=O)(=O)N3CCCC3)c2)c(-n2nc3ccccc3n2)c1  15.2%
15. O=C1CCCC(O)=C1N=Nc1ccc2c(c1)OCO2  13.7%
16. COc1ccc(-c2nnc(SCC(=O)/C(C#N)=C(\C)N)o2)cc1  13.7%
17. O=C(NCCC1=CCCCC1)c1ccc(F)c(S(=O)(=O)N2CCOCC2)c1  13.5%
18. Cn1ncc(Cl)c(Oc2ccc(C(C)(C)C)cc2)c1=O  9.17%
19. O=C(/C=C/c1cccs1)Nc1ccc(Br)cn1  6.73%
20. COc1ccc(C2/C(=C(/O)c3ccc(C)cc3)C(=O)C(=O)N2CCCN2CCOCC2)cc1 (stereo not given)  -2.06%
21. Cc1ccc(NC(=O)C2CCCO2)cc1[N+](=O)[O-] (stereo not given)  -2.44%
22. COc1ccc([N+](=O)[O-])cc1NC(=O)C1CCCCC1C(=O)O (stereo not given)  -7.45%
23. Cc1cc(C(=O)CSc2nnc(N)s2)c(C)n1Cc1cccs1  -10.8%
24. Cc1ccc(OCC(=O)c2cc(C)n(C3CC3)c2C)c([N+](=O)[O-])n1  -11.5%
25. CCn1c(C)nc2cc(C(=O)NNC(=O)c3ccc(C)cc3)ccc21  -13.2%
26. CC(=O)N1CCC(C(=O)Nc2ccc(S(=O)(=O)NCCc3ccccc3)cc2)CC1  -14.8%
27. S=C(Nc1cccc(Br)c1)c1ccccc1  -20.7%
28. COc1ccc2nc(NC(=O)Nc3ccccc3OC)sc2c1  -21.1%
29. CCCC(=O)NC(c1cccs1)c1cc([N+](=O)[O-])c2cccnc2c1O (stereo not given)  -22.1%
30. CCCN(C(=O)c1cccc(S(=O)(=O)N2CCCc3ccccc32)c1)C1CCS(=O)(=O)C1 (stereo not given)  -22.7%
31. O=C(c1ccc(N2CCN(S(=O)(=O)c3ccccc3)CC2)c([N+](=O)[O-])c1)N1CCOCC1  -29.5%
32. CC(C)(C)c1ccc(/C=N/Nc2ccc(C(=O)O)cc2)cc1  -29.8%
33. CC(C)(C)c1nnc(N/N=C/c2cc(Br)ccc2O)n(N)c1=O  -30.3%
34. Cc1noc(C)c1C(=O)Nc1nc(-c2ccc(F)cc2)cs1  -37.1%
35. COc1nnc(-c2ccc(C)c(S(=O)(=O)N(C)C)c2)c2ccccc12  -50.2%
36. Cc1ccc(C(=O)N2CC(=O)Nc3ccc(F)cc3C2c2ccc(F)cc2)cc1[N+](=O)[O-] (stereo not given)  -57%
37. O=C(COC(=O)c1cc2ccccc2oc1=O)Nc1cccc(S(=O)(=O)N2CCCCCC2)c1  -57.6%
38. COc1ccc2[nH]c(=O)c3c(c2c1)OC(C)(C)C=C3  -65.7%
39. Cc1ccc2nc(-c3ccc(NC(=O)COC(=O)c4ccc(Br)o4)cc3)sc2c1  -74.3%

In the case of `COc1ccc(C(=O)O/N=C(\N)c2ccccc2)c(OC)c1`, the Potency was 1160 nM (active).
